Screens as filed in PubChem.
DT40 TDP1 no CPT: qHTS for Inhibitors of human tyrosyl-DNA phosphodiesterase 1 (TDP1): qHTS in cells in absence of CPT; DT40 Tdp1-/- hTDP1 cells, no CPT, ATP luminescence, 48 h; Potency, µM (doses to about 46.2 µM), actives largely listed as inhibitors; 420,000 tested, 15% active; note: nearly all actives have a fitted effect of over 55% in size
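Chicken DT40 Tdp1-/- cells stably complemented with human TDP1 were seeded at 400 cells/well with DMSO in place of 20 nM camptothecin. After compound pinning, cells grew at least 48 hr at 37 °C; viability read by CellTiter-Glo luminescence.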
IL1B secr inh: qHTS for Inhibitors of Inflammasome Signaling: IL-1-beta AlphaLISA Primary Screen. activity change, % at 57.5 µM. 360,000 tested, 4.7% active. THP-1 LPS/ATP IL-1B secretion, AlphaLISA, 16 h; stronger effect = lower value; in the data active = activity change below about -50%; inconclusive = mostly about -30% to -49%
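Secreted IL-1B measured by AlphaLISA bead assay after 16 h compound exposure of THP-1 cells; compounds (final up to 57.5 uM) added 1 h before LPS (250 ng/mL) and ATP (1.25 mM) stimulation; lower signal means less secretion.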
HT1080NT lethal: qHTS for induction of synthetic lethality in tumor cells producing 2HG: qHTS for the HT-1080-NT fibrosarcoma cell line; HT-1080-NT fibrosarcoma viability, CellTiter-Glo ATP luminescence, 48 h; Potency, µM (doses to about 46.1 µM), hits mostly cytotoxic; 360,000 tested, 1.6% active;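 note: NT is the 2HG producing partner of a matched IDH1 knockdown line; nearly all actives have a fitted effect of over 55% in size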
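Viability of the 2HG-overproducing fibrosarcoma line after 48 hours of compound exposure at 37 degrees C was determined by luminescence with CellTiter-Glo, and concentration-effect curves were then fitted and categorized.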
DT40 TDP1 CPT: qHTS for Inhibitors of human tyrosyl-DNA phosphodiesterase 1 (TDP1): qHTS in cells in presence of CPT. chicken DT40 Tdp1-/-;hTDP1 cells + 20 nM CPT, ATP luminescence, 48 h. Potency, µM (top dose mostly 46.2 µM), most hits filed as inhibitors. 420,000 tested, 12% active. AID 686979, 2013; note: nearly all actives have a fitted effect of over 55% in size
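Chicken DT40 Tdp1-/- cells stably complemented with human TDP1 were seeded at 400 cells/well in medium containing 20 nM camptothecin, exposed to pin-transferred compounds, and grown at 37 °C for at least 48 hr. Viability was read as ATP luminescence.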
HT1080 IDH1KD tx: qHTS for induction of synthetic lethality in tumor cells producing 2HG: qHTS for the HT-1080-IDH1KD cell line; Potency, µM (series often up to 46.1 µM), most hits filed as cytotoxic; 360,000 tested, 2% active; HT-1080 IDH1 knockdown viability, ATP luminescence, 48 h
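After a 2 h attachment period, IDH1KD HT-1080 cells took pin-transferred compound for 48 h at 37 °C; ATP-based luminescence after 10 min room-temperature reagent incubation reported viability.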
Hits are given with their value; . = inactive; ? = inconclusive; / = no result shown; [ ] = remark or other dose. Sampled rows, rich in hits. Any-hit rate of the full collection: about 19%. Unless noted, calls come from the whole dose curve; as a rule, active = well fitted curve in the direction sought with a large enough effect; inconclusive = small, poorly fitted or top-dose-only effect, or another doubt; inactive = no such curve, though single readings can be large; an effect the other way counts as inactive or inconclusive.

SMILES | DT40 TDP1 no CPT | IL1B secr inh | HT1080NT lethal | DT40 TDP1 CPT | HT1080 IDH1KD tx
CCOC(=O)c1sc(NC(=O)Cn2nnc3sc4c(c3c2=O)CCCC4)nc1C | . | . | . | . | .
O=C(Nc1ccc(S(=O)(=O)N2CCOCC2)cc1)c1ccc(Cl)s1 | ? | . | ? | 23µM | .
Cc1cc(F)ccc1S(=O)(=O)Nc1ccc2c(c1)CCCN2C(=O)c1cccs1 | 23µM | / | / | 21µM | /
COc1cc2ccccc2cc1C(=O)O | . | . | . | . | .
COc1ccc(-c2noc(CSc3nnc(C)n3-c3ccc(C)c(C)c3)n2)c(OC)c1 | 18µM | / | / | ? | /
Cc1ccccc1C(=O)Nc1cccc(NC(=O)Cn2cnc3c(=O)n(C)c(=O)n(C)c32)c1 | 8.2µM | . | ? | 10µM | 11µM
CCCCN1C(=O)C(O)(CC(=O)c2ccco2)c2cc(Br)ccc21 (centres undefined) | 4.11µM | . | ? | 2.59µM | ?
COc1cc(/C=C2\CCC(C3CCCC3)C2=O)cc(OC)c1OC (centres undefined) | 16µM | . | . | ? | .
Cc1ccc(-n2c(SCC(=O)N/N=C/c3ccccc3C(=O)O)nnc2-c2ccccc2)cc1 | . | . | . | . | .
CCOc1ccc(NC(=O)c2ccc(S(=O)(=O)N3CCOCC3)cc2)cc1 | . | . | . | . | .
CC1(C)S[C@@H]2C(C(=O)O)NC(=O)N2C1C(=O)O (some centres undefined) | . | / | / | . | /
OC(COc1ccc(Cl)cc1Cl)Cn1ccnc1 (centres undefined) | ? | . | . | . | .
CCc1ccc(NC(=O)C(C)OC(=O)c2cccc(S(=O)(=O)N3CCc4ccccc4C3)c2)cc1 (centres undefined) | ? | . | . | . | .
CCN(C(=O)Cn1nnc2sc(-c3ccccc3)cc2c1=O)c1cccc(C)c1 | ? | / | / | 16µM | /
Cc1nc2c(C(=O)NCCC(C)C)cnn2c(C)c1Cc1c(F)cccc1Cl | 23µM | / | / | 21µM | /
Cc1ccc(-n2nc3c(N4CCCC(C(=O)NCc5ccccc5C)C4)nnc(C)c3c2C)cc1 (centres undefined) | 14.6µM | / | / | 14.6µM | /
O=S(=O)(c1ccccc1)N1CCN(c2ncccn2)CC1 | . | . | . | . | .
COC(=O)[C@@]12CCCN1[C@H](c1ccc(-c3ccc4c(c3)OCO4)cc1)[C@H]1C(=O)N(C)C(=O)[C@H]12 | ? | . | . | ? | .
COC(=O)c1ccc(-n2ccnc2)cc1 | . | . | . | . | .
Cc1ccc(O)c(-c2n[nH]c3c2C(c2ccccc2F)N(Cc2ccco2)C3=O)c1 (centres undefined) | 21µM | / | / | ? | /
COc1ccccc1N1CCN(C(=O)COc2ccc(C)cc2Br)CC1 | ? | . | . | . | .
OC(CNCCc1ccc(Cl)cc1)COc1ccc2ccccc2c1 (centres undefined) | ? | -106 | ? | ? | ?
O=C(CS(=O)c1ccc(Br)cc1)N1CCOCC1 (centres undefined) | . | . | . | . | .
O=C1C(Cl)=C(Nc2ccc(O)cc2)C(=O)c2ccccc21 | ? | -105 | 6.5µM | 21µM | 16µM
Cc1cc(/C=C(\C#N)C(=O)N2CCCCC2)cc(C)c1O | 26µM | . | 16µM | 18µM | 18µM
SMILES | DT40 TDP1 no CPT | IL1B secr inh | HT1080NT lethal | DT40 TDP1 CPT | HT1080 IDH1KD tx
COC(=O)[C@]1(CC(C)C)N[C@H](c2ccc(-c3ccc(OC)cc3)cc2)[C@@H]2C(=O)N(C)C(=O)[C@@H]21 | 16µM | . | ? | ? | .
O=C1C2CCCN2C(=S)N1c1cc(Cl)ccc1Cl (centres undefined) | . | -65.6 | . | . | .
Cc1ccc(/C=C/C(=O)c2ccccc(=O)c2O)cc1C | 13µM | -81 | 18µM | 23µM | ?
Cc1csc(NC(=O)[C@@H]2CCCN2C(=O)c2cccs2)n1 | ? | . | . | . | .
Cn1c(=O)n(C)c2cc(S(=O)(=O)Nc3ccccc3O)ccc21 | ? | . | . | ? | .
CCOC(=O)c1ccc(NC2=CC(=O)C(=O)c3ccccc32)cc1 | 23µM | . | . | 23µM | .
C=CCN(C(=O)c1ccccc1)c1ccc(OC)cc1 | 22µM | . | ? | 13µM | ?
CCc1ccc(C(=O)c2cn(Cc3ccc(F)cc3)c3cc(OC)c(OC)cc3c2=O)cc1 | 6.5µM | / | / | 5.8µM | /
COc1cc(OC)c(NC(=O)Cn2c(=O)c(C(F)(F)F)nc3ccccc32)cc1Cl | . | / | / | . | /
O=C(NC1CCCC(C(F)(F)F)C1)c1ccc([N+](=O)[O-])o1 (centres undefined) | 18.4µM | -97.8 | ? | ? | ?
O=C(C[n+]1ccc(/C=N/O)cc1)NC1CCCCC1 | . | . | . | . | .
Cc1ccccc1C(=O)N(C)[C@H]1C[C@H]2c3[nH]c4ccccc4c3CCN2C[C@H]1[C@H](C)O | ? | . | . | ? | .
COc1ccccc1-c1ccc(C(=O)NCCN2CCOCC2)c(N2CCN(c3ccccc3F)CC2)n1 | . | / | / | .[9.04 µM] | /
COc1ccc(/C(O)=C2/C(=O)C(=O)N(CCCN3CCOCC3)C2c2ccc(Cl)cc2)cc1 (centres undefined) | . | . | . | . | .
CNC(=O)C1Cc2c(-c3ccc4c(c3)OCO4)ccnc2O1 (centres undefined) | . | . | . | . | .
CS(=O)(=O)N(CC(=O)Nc1ccc(Br)cc1F)C1CCCCC1 | 9.2µM | . | . | ? | .
CCOC(=O)C1=C(CS(=O)(=O)c2ccc(C(C)(C)C)cc2)NC(=O)NC1c1cccc(OC)c1 (centres undefined) | 16µM | / | / | 16µM | /
CN(C)C(=O)/C=C\c1cn(-c2ccccc2)nc1-c1ccc2c(c1)OCCO2 | ? | ? | . | ? | .
Cc1ccc(-c2csc3ncnc(N4CCN(S(=O)(=O)c5ccc(C#N)cc5)CC4)c23)cc1 | 16µM | . | . | ? | .
O=[N+]([O-])c1cc(Cl)ccc1NCCNc1ncc(C(F)(F)F)cc1Cl | . | . | . | . | .
CCCCCCC1/C(=N/O)CCC1C(=O)OC (centres undefined) | . | . | . | . | .
O=C(NNCC(O)COc1ccccc1)c1ccccc1 (centres undefined) | . | . | . | . | .
Cc1cc2c(c(/C=C/C(=O)c3ccccc3)c1)OC1(C=C2)Oc2ccccc2C(=O)N1C (centres undefined) | 26µM | -104 | ? | ? | ?
